Out of some 370,000 compounds screened, about 2,300 (0.62%) were called active. This is one part of a sample in which actives are shown more often than they occur. Unmarked numbers belong to inactive results.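 Rule for the calls: active = inhibition above a per-campaign cutoff equal to the mean of compounds falling between control-based bounds plus 3 SD (cut at about 20% in these data); inactive = the rest.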

Chain of Disintegrin and metalloproteinase domain-containing protein 10 (Homo sapiens) (O14672 214-748 limits assumed): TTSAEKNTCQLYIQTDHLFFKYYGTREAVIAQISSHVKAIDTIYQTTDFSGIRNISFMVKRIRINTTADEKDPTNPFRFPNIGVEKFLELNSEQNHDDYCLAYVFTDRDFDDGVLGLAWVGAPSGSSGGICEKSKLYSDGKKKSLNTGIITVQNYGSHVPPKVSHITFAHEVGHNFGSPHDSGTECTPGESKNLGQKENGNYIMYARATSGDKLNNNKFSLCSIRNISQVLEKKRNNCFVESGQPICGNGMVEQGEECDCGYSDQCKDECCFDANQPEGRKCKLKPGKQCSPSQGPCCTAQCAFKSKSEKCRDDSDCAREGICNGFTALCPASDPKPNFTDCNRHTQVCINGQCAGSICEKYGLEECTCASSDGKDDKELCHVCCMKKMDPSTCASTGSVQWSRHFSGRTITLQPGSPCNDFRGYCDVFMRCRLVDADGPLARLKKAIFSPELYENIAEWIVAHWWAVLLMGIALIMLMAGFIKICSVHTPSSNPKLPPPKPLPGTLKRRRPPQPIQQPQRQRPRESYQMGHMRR

This assay concerns the target Disintegrin and metalloproteinase domain-containing protein 10 (Homo sapiens) (UniProt O14672). The assay can be described thus: human ADAM10 inhibitors, primary screen, biochemical, QFRET, HTS (AID 720582).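 Note: 0% = DMSO wells while the 100% control is not disclosed.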 The following applies: recombinant ADAM10, EDANS/DABCYL FRET peptide cleavage, 3 h; at 7 µM; hits give high values.
By inhibition is commonly meant the relative decrease from the control value, in per cent. `CCCSc1nc(NCc2ccco2)c2c3c(sc2n1)COC(C)(CC)C3` (stereo unspecified): the inhibition is -57.9%.

With `O=C(CC1SC(=Nc2ccccc2)N(Cc2ccccn2)C1=O)Nc1cccc(Cl)c1` (stereo unspecified), the inhibition was 21.2% (active).

Take `O=C(CSc1nnc(COc2ccccc2)n1Cc1ccco1)c1ccc2ccccc2c1`: the inhibition is 9.91%.

Regarding `O=C(O)c1cc(S(=O)(=O)N(Cc2ccccc2)c2ccccc2)ccc1Cl`, the inhibition was 2.05%.

As to `CCC(C)(C)c1ccc(Oc2ccc(NC(=O)COC(=O)C3=COCCO3)cc2)cc1`, the inhibition is 35.7% (active).

As to `CCCC(=O)Nc1ccc(C(=O)NCCCn2ccnc2)cc1`, the inhibition is -4.06%.

For `COC(=O)C[C@@H]1CC[C@@H]2[C@H](COc3ccc(NC(=O)c4cccc(F)c4)cc3C(=O)N2C)O1`, the inhibition was 9.14%.

On to `Cc1c(C(C)c2ccccc2O)[nH]c2ccccc12` (stereo unspecified), for which the inhibition is 11.8%.

With `CCOC(=O)[C@]12CCCC=C1N(Cc1ccc(OC)cc1)C(=O)[C@@H]2CC(=O)N1CCOCC1`, the inhibition is 0.19%.

Regarding `COC1=C[C@H](C(=O)NCCNC(C)=O)[C@H](C)[C@@H](c2ccccc2)CC1=O`, the inhibition was 4.85%.

Take `O=C(NNC(=O)c1cccc(S(=O)(=O)Nc2ccc(Cl)cc2)c1)c1ccc(=O)[nH]c1`: the inhibition was 2.04%.

For the compound `Cc1ccc(-n2c(SCC(=O)Nc3ccc(S(=O)(=O)Nc4nccs4)cc3)nnc2-c2ccncc2)cc1`, the inhibition was -1.24%.

`COc1cc(/C=C/C(=O)n2cnc3ccccc32)cc(OC)c1OC`: the inhibition is -59.7%.

As to `CC1CCCC(C)N1C(=O)CN1CCN(c2nc(-c3ccc(F)cc3)cs2)CC1` (stereo unspecified), the inhibition is 1.47%.

For `Cc1ccc(-c2nnc(SCC(=O)Nc3ccc(Oc4ccccc4)cc3)n2Cc2ccco2)cc1`, the inhibition is 17.8%.

Turning to `CCCOc1ccc(Oc2c(Cl)cnn(Cc3cccc4ccccc34)c2=O)cc1`, the inhibition is -13%.

`O=C(CC(O)(C(F)(F)F)C(F)(F)F)Nc1ccc(Cl)c(Cl)c1`: the inhibition is 23.7% (active).

As for `COc1ccc(OCCn2ccnc2C)cc1`, the inhibition is 3.1%.

For the compound `CCOC(=O)[C@]12CCCC3=C1N(CCC3)C(=O)[C@@H](CC(=O)NCc1cccs1)C2`, the inhibition is -1.3%.

As to `N#Cc1nc(COc2ccc(Cl)cc2)oc1N1CCCC1`, the inhibition was 1.11%.

As to `CCS(=O)(=O)Nc1ccc(C2=NN(S(=O)(=O)c3ccc(F)cc3)C(c3ccco3)C2)cc1` (stereo unspecified), the inhibition is 4.53%.

For the compound `C=CCN1C(=O)[C@@H](CC(=O)NCCCOCCCC)[C@]2(C(=O)OCC)CCCCC/C=C/12`, the inhibition is -1.99%.

`COC(=O)[C@]12C[C@H](CC(=O)NCc3ccccc3)C(=O)N(CCC3=CCCCC3)C1=C[C@H](C(C)C)O[C@@H]2C1CC1`: the inhibition was 15.1%.

For the compound `CCOc1ccc(Br)cc1S(=O)(=O)Nc1cccc(S(=O)(=O)N(CC)CC)c1`, the inhibition is 0.81%.

`O=C(NN1C(=O)C2C3C=CC(C4CC34)C2C1=O)c1ccc(Cl)cc1` (stereo unspecified): the inhibition was -2.31%.

Take `Clc1ccc(-n2c(SC/C=C/c3ccccc3)nnc2-c2ccco2)cc1`: the inhibition was 15.1%.

Consider `C[C@H](C(=O)N(C)c1ccccc1)[C@@H](O)c1ccc2ccccc2c1`, for which the inhibition is -0.77%.

As for `CCCC1CCC2(CCCN2CCOC(=O)NCc2ccccc2)CC1` (stereo unspecified), the inhibition was -8.67%.

With `O=C(CSc1nnc(-c2ccccc2)n1Cc1ccco1)Nc1ccccc1-c1ccccc1`, the inhibition is 15%.

For `CC(C)(C)CN1C(=O)C(=O)NC[C@H]1Cc1cccc2ccccc12`, the inhibition was -16.5%.

Take `O=C(COC(=O)Cc1c[nH]c2ccccc12)NCCc1ccccc1`: the inhibition is 7.22%.

As for `COc1ccc(Cl)cc1NC(=O)COC(=O)c1ccc(Br)o1`, the inhibition was -6.92%.

Regarding `CCOc1ccc(Br)cc1S(=O)(=O)Nc1ccc(C(=O)OC(C)C(=O)N(C)c2ccccc2)cc1` (stereo unspecified), the inhibition was 22.5% (active).

With `S=c1[nH]ccn1-c1ccc(Cl)cc1`, the inhibition was -2.53%.

With `O=C(NCCc1c[nH]c2ccc(Cl)cc12)c1ccc([N+](=O)[O-])cc1`, the inhibition is -1.95%.

On to `COc1ccc(CCNC(=O)CSc2nc3c([nH]2)c(=O)n(C)c(=O)n3C)cc1`, for which the inhibition is -8.76%.

`CC(C)(C)N1C(=O)[C@H]2[C@@H](c3ccc(Br)cc3)N3C(=O)N(c4cccc(Cl)c4)C(=O)[C@@]3(C)[C@H]2C1=O`: the inhibition is 33.8% (active).

In the case of `Cc1cccc(C2c3[nH]c4ccccc4c3CCN2C(=O)c2cc(-c3cccn3C)n[nH]2)n1` (stereo unspecified), the inhibition is 20.4% (active).

Turning to `COc1cccc(CC2(CO)CCCN(Cc3ccc(OC(F)F)cc3)C2)c1` (stereo unspecified), the inhibition was 19.9% (active).

In the case of `CC(C)Oc1cc(F)ccc1-c1cc(C(=O)Nc2cccc(Cl)c2)[nH]n1`, the inhibition is 22.1% (active).

On to `COc1cc(NC(=O)c2cc(-c3ccc(F)cc3OC(C)C)n[nH]2)cc(OC)c1OC`, for which the inhibition is 9.02%.

As to `O=C1CCC2(CCC(c3ccc(Cl)cc3)CC2)N1CCO` (stereo unspecified), the inhibition was -9.03%.

`O=C(CSc1nnc(-c2ccccn2)n1-c1ccccc1)Nc1ccc2cn[nH]c2c1`: the inhibition is 1.78%.

As to `Cc1cc(C)cc(NS(=O)(=O)c2ccc(Oc3ncc(C(F)(F)F)cc3Cl)cc2)c1`, the inhibition was 24% (active).

For `COc1ccc(C(CCN(Cc2ccc(OC)c(OC)c2)C(=O)CCl)c2ccccc2)cc1` (stereo unspecified), the inhibition was 28% (active).

Turning to `COC(CNC(=O)[C@H](Cc1ccccc1)NC1(C(=O)NC2CCCCC2)CCCCC1)OC`, the inhibition is 4.93%.

On to `COc1ccc(C2Nc3ccccc3C(=O)N2Cc2cccs2)cc1COc1c(C)cccc1C` (stereo unspecified), for which the inhibition was -298%.

For `O=C(c1cccc(C(F)(F)F)c1)N1CC[C@H]2[C@H](CCCN2Cc2cc(F)cc(F)c2)C1`, the inhibition is -2.92%.

In the case of `COc1ccccc1C(=O)CSc1nnc(-c2ccccn2)n1-c1ccccc1`, the inhibition was -1.9%.

Take `COc1ccc(C(C(=O)NC2CCCCC2)N(C(=O)CCl)c2ccccc2Cl)cc1` (stereo unspecified): the inhibition is -8.69%.

Turning to `C=CC[C@@H](CC(=O)N[C@H](CO)Cc1ccccc1)C(=O)N[C@@H](COC(=O)[C@@H](CC=C)Cc1ccc(F)cc1)Cc1c[nH]c2ccccc12`, the inhibition was 0.04%.

For the origin of these results see PubChem BioAssay AID720582 (The Scripps Research Institute Molecular Screening Center, 2013).
